Test results published in the supplement of paper PMC10849652.
Of roughly 7,900 targets only a part is listed; those with a hit were picked by preference. About 0.6% of all pairs of compound and target were hits. Values without a mark were called inactive.

Each target was assayed with c1cn2cc(-c3ccc4cn[nH]c4c3)nc(Nc3ccc(N4CCOCC4)cc3)c2n1 [entospletinib] (assay: log2 fold change, soluble protein after heating vs DMSO (PISA); higher = thermal stabilisation; K562 cells, 10 uM, 30 min; active = over 0.2 and 3.5 SD of the protein, either way, in both replicates (recomputed)).
In short: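 K562 cells at 2×10^6 cells/mL were given 10 μM compound for 30 min. Aliquots then went through 3 min of heating across 48°C-58°C, were pooled, and were extracted in PBS with 0.5% NP-40 at 4°C, and the supernatant after 21,000xg for 90 min was quantified by TMTpro 16plex LC-MS/MS with channel sums equalised. Thermal stability relative to control samples, from duplicates, is given as log2 fold change.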

Sequence of UniProt Q6UX04 (Q6UX04 whole entry, looked up): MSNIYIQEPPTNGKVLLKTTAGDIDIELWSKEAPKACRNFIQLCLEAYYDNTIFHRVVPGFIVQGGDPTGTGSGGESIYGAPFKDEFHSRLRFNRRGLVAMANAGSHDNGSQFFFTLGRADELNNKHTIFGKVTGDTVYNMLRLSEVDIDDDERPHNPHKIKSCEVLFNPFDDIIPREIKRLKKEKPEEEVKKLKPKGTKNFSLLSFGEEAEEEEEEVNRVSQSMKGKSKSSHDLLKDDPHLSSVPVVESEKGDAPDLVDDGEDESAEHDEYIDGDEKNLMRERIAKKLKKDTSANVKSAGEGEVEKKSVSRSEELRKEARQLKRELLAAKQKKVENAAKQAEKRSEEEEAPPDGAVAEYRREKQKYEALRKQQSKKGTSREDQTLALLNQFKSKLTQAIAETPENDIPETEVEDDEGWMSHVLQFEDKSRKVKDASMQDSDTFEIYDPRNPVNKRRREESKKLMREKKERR
Sequence of UniProt Q96E09 (Q96E09 whole entry, looked up): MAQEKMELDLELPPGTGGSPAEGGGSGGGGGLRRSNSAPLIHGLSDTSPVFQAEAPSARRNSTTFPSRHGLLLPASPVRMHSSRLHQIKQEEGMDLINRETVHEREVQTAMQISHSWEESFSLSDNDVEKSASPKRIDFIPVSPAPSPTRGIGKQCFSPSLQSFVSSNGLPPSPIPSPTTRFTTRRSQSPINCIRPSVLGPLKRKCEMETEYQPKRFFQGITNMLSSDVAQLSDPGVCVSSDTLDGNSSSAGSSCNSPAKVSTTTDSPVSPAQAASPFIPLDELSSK
Sequence of UniProt Q9H4H8 (Q9H4H8 whole entry, looked up): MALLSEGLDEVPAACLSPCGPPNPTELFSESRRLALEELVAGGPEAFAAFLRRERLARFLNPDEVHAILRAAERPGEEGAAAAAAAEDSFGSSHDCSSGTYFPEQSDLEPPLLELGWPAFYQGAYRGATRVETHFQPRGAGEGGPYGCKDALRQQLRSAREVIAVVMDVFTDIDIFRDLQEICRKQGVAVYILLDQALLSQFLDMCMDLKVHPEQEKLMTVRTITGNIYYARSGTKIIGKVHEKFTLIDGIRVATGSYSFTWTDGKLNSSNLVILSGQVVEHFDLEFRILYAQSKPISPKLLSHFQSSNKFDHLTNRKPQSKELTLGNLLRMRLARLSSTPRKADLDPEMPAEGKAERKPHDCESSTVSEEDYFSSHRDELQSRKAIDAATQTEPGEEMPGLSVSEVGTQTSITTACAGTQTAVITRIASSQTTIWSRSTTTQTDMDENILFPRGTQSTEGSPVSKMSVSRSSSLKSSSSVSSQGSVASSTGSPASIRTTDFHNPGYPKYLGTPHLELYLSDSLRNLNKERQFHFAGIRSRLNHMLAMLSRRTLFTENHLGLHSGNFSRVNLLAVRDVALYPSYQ
Sequence of UniProt O15121 (O15121 whole entry, looked up): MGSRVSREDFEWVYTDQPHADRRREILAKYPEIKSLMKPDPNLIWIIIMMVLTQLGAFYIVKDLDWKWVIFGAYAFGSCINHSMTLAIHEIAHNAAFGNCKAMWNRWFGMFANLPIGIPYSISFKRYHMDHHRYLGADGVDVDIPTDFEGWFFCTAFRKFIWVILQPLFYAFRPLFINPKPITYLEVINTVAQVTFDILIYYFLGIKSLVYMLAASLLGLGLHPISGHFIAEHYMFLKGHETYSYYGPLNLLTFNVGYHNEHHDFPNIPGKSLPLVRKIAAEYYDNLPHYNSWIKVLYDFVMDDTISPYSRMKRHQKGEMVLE
Sequence of UniProt P39880 (P39880 whole entry, looked up): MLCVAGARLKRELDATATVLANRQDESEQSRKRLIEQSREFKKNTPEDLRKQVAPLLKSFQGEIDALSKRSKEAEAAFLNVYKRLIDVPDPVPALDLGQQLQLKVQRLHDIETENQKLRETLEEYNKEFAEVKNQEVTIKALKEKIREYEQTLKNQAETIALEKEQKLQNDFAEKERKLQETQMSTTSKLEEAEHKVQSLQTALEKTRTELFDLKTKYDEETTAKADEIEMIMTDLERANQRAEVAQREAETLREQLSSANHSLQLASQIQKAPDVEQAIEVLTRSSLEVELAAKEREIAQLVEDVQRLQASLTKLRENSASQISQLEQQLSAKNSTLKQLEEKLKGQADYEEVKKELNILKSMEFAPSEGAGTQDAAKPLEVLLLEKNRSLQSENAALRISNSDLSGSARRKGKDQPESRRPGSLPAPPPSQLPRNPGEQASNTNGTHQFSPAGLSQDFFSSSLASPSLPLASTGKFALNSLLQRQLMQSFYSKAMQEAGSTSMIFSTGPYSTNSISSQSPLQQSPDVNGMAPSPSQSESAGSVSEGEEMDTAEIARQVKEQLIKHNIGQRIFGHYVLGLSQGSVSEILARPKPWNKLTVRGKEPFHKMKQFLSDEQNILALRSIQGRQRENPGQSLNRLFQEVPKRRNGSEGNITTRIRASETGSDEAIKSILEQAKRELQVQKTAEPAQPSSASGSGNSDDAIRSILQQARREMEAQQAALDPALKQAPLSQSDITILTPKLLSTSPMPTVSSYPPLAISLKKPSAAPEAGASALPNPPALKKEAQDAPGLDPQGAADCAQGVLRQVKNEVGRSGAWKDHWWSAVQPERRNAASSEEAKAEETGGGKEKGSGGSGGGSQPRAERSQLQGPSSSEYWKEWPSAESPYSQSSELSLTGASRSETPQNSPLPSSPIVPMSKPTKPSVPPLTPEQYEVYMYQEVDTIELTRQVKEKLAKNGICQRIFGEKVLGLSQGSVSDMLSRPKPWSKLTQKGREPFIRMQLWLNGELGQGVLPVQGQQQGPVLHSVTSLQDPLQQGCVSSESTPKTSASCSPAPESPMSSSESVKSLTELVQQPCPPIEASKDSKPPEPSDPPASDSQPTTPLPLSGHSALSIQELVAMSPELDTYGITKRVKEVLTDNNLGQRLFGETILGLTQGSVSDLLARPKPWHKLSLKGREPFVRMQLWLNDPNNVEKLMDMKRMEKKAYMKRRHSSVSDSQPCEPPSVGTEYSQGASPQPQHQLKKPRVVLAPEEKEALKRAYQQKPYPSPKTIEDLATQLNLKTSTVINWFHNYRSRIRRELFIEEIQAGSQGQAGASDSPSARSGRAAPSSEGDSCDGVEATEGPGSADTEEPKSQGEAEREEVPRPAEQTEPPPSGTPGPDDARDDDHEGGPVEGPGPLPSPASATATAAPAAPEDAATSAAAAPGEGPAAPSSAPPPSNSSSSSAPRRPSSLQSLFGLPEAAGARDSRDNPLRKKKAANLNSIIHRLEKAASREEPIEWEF
Sequence of UniProt Q16850 (Q16850 whole entry, looked up): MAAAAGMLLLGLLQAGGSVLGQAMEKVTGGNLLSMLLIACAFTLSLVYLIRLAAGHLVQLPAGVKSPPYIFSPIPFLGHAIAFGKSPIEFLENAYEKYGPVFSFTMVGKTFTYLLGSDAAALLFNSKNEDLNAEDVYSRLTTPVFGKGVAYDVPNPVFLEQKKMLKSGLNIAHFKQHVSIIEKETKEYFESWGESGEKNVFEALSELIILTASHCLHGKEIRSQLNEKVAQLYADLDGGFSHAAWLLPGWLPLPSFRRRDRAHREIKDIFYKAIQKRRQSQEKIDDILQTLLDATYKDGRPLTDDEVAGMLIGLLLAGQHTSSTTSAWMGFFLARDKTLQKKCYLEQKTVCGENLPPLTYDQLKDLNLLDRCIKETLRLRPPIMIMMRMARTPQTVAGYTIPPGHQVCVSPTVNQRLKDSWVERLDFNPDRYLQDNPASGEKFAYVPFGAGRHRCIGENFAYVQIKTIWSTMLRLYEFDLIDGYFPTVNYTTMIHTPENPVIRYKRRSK
Sequence of UniProt Q8N6R0 (Q8N6R0 whole entry, looked up): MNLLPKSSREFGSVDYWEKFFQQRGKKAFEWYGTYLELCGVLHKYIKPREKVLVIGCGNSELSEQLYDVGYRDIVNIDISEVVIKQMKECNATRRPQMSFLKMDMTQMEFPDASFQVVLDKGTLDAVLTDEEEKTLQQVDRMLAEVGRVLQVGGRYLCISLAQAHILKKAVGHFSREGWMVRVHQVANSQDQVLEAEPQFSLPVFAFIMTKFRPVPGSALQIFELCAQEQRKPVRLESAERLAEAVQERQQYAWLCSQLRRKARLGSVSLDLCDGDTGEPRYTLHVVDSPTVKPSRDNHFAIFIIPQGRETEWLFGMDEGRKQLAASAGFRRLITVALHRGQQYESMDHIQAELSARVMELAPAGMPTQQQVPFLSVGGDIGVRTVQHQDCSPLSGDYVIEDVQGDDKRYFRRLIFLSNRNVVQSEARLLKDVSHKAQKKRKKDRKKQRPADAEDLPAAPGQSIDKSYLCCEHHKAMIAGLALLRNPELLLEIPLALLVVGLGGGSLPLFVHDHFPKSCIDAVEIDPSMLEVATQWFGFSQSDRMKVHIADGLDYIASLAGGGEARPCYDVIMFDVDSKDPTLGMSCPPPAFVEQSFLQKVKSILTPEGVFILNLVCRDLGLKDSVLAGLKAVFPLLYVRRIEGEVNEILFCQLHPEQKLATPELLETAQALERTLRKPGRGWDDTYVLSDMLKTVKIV
Sequence of UniProt P11182 (P11182 whole entry, looked up): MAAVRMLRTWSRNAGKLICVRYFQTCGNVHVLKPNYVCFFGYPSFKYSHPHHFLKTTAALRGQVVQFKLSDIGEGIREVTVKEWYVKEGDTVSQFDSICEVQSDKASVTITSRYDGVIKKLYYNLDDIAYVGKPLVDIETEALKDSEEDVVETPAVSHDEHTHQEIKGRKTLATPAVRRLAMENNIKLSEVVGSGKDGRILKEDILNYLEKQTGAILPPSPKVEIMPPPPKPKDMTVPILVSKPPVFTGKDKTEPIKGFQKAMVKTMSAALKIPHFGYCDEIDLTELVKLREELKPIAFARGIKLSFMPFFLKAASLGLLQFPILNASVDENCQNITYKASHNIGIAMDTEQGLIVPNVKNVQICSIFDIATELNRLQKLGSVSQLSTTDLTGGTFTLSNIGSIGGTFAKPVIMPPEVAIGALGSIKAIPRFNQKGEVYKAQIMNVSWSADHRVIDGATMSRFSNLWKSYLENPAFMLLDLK
Sequence of UniProt Q8N8J7 (Q8N8J7 whole entry, looked up): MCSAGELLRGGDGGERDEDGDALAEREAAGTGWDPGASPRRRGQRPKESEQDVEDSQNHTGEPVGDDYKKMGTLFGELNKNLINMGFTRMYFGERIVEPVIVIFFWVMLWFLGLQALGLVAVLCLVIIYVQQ

Row | Target | log2 fold change
1 | DEGS1 (UniProt O15121) | -0.03
2 | CUX1 isoform 3 (UniProt P39880) | 0.016
3 | FAM122A (UniProt Q96E09) | -0.012
4 | EEF1AKNMT (UniProt Q8N6R0) | 0.059
5 | DHRS7B (UniProt Q6IAN0) | 0.134
6 | EHBP1 (UniProt Q8NDI1) | -0.082
7 | DBT (UniProt P11182) | 0.025
8 | FADS1, A0A0A0MR51 | 0.055
9 | FAM83D (UniProt Q9H4H8) | 0.028
10 | ELF1 (UniProt P32519) | -0.082
11 | EXOC4 (UniProt Q96A65) | -0.067
12 | CYP51A1 (UniProt Q16850) | 0.093
13 | DHRS13 (UniProt Q6UX07) | -0.111
14 | EEF1G isoform 2 (UniProt P26641) | -0.012
15 | DBNL isoform 3 (UniProt Q9UJU6) | -0.087
16 | EIF2S3 (UniProt P41091) | -0.051
17 | FAM117B (UniProt Q6P1L5) | 0.009

Row | Target | log2 fold change
18 | DOLPP1 (UniProt Q86YN1) | 0.055
19 | DHCR7 (UniProt Q9UBM7) | -0.045
20 | CWC27 (UniProt Q6UX04) | -0.019
21 | FAM241A (UniProt Q8N8J7) | -0.008
22 | DCAF16 (UniProt Q9NXF7) | 0
23 | DNM2 (UniProt P50570) | -0.017
24 | FAM114A2 (UniProt Q9NRY5) | -0.022
25 | EDC3 (UniProt Q96F86) | -0.068
26 | EIF4E2 (UniProt O60573) | -0.107
27 | DTWD1 (UniProt Q8N5C7) | 0.039
28 | CTNNB1 (UniProt P35222) | -0.212
29 | CTSH (UniProt P09668) | -0.021
30 | EBNA1BP2 (UniProt Q99848) | 0.031
31 | DCTN1 isoform 4 (UniProt Q14203) | 0.061
32 | EED, A0A5F9ZI63 | 0.037
33 | FAM160A2 isoform 2 (UniProt Q8N612) | 0.039
34 | E2F4 (UniProt Q16254) | 0.02
